APP transl inh: inhibitors of APP translation via 5'UTR reporter, primary screen, APP 5'UTR luciferase, SH-SY5Y cells | SH-SY5Y APP 5'UTR-luciferase reporter, luminescence | inhibition, % at 2 µM | 190,000 tested, 0.82% active | AID 1285, 2008;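 active = inhibition above a set limit, derived from the sample mean plus 3 SD, cut at about 45% in these data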
IEC-6 cytotox: cytotoxicity in IEC-6 intestinal epithelial cells, primary screen, cytotoxicity control for KLF5 inhibitor project, cell-based, luminescence. inhibition, % at 5 µM. IEC-6 cytotoxicity, luminescence viability. 290,000 tested, 0.78% active
KLF5 inh: KLF5 expression inhibitors, primary screen, DLD-1 cells, luminescence; inhibition, % at 5 µM; DLD-1 KLF5 promoter-luciferase reporter; 290,000 tested, 0.23% active; AID 1700, 2009;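 active = inhibition above a per-plate limit of that plate's mean compound inhibition plus 3 SD, cut at about 60% in these data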;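 note: higher means less KLF5 promoter-driven luciferase light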
aSyn 5UTR inh: MLPCN primary screen, SNCA 5' untranslated region. alpha-synuclein 5'UTR reporter, inhibitor activity. inhibition, % (tested at 7.5 µM). 300,000 tested, 0.82% active. AID 1813, 2009; in the data active = inhibition above about 60%;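 note: H4 neuroglioblastoma cells stably carrying SNCA 5'UTR luciferase fusion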
BaF3 parental: parental Ba/F3 cell viability inhibition, counter-screen for JAK2V617F inhibitor project, murine pro-B, CellTiter-Glo luminescence. CellTiter-Glo ATP luminescence. inhibition, % at 5.6 µM. 220,000 tested, 1.1% active. AID 1486, 2009;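 active = inhibition above a per-campaign cutoff, the mean inhibition of all tested compounds plus 3 SD, cut at about 27% in these data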
Ba/F3 V617F tox: reduced viability of JAK2V617F-dependent Ba/F3 cells, primary screen, JAK2V617F inhibitor project, cell-based, Ba/F3 EpoR-JAK2V617F, luminescence. 220,000 tested, 1.1% active. ATP luminescence. inhibition, % at 5.6 µM;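 active = inhibition above the campaign mean plus 3 SD over all tested compounds, cut at about 24% in these data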;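 note: cytokine-independent growth of Ba/F3 cells driven by EpoR plus mutant JAK2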
IEC-6 cytotox cf: cytotoxic compounds in IEC-6 epithelial cells, confirmation, cytotoxicity control, cell-based, luminescence; shares compounds with IEC-6 cytotox; IEC-6 rat intestinal epithelial viability; inhibition, % at 5 µM; 1,900 tested, 63% active; AID 1907, 2009
Of the large screens only hits and unclear results are named; the others gave an inactive call (follow-up assays come after a bar, where shown). Hits are enriched below; roughly 2.1% of the tested compounds scored in any of these assays. Cut-off read from the data, not from the text of the source, unless noted: active = inhibition above about 22%; inactive = the rest.

CCNC(=S)NNC(=O)c1cccn(Cc2ccc(Cl)cc2Cl)c1=O	none
C/C(N)=C(/C#N)C(=O)COC(=O)c1ccc(C#N)cc1	none
Cn1cc([N+](=O)[O-])c(C(=O)Nc2ccc(C(=O)N3CCCCC3)cc2)n1	none
Cc1ccc(C(=O)Nc2ccn(Cc3ccc(F)cc3)n2)o1	IEC-6 cytotox 74 | IEC-6 cytotox cf inactive
Cc1ccc(/C=C2\SC(N3CCN(C(c4ccccc4)c4ccccc4)CC3)=NC2=O)o1	none
O=[N+]([O-])c1ccc2c(c1N1CCCCC1)=NC1(CCCCC1)[N+]=2[O-]	none (no result: APP transl inh)
COc1ccc(C(=O)N[C@H](C(=O)Nc2nc3ccccc3[nH]2)C(C)C)cc1	APP transl inh 77, IEC-6 cytotox 63, aSyn 5UTR inh 106, BaF3 parental 61, Ba/F3 V617F tox 42 | IEC-6 cytotox cf 59
CCN(CC(=O)NCc1ccc(Cl)cc1)C(=O)CCC(=O)c1ccc(F)cc1	none (no result: APP transl inh, IEC-6 cytotox, KLF5 inh, BaF3 parental, Ba/F3 V617F tox)
O=c1[nH]c(SCc2nc3ccccc3n2Cc2ccccc2)nc2ccccc12	none (no result: APP transl inh)
CN1CCc2c(sc(NC(=O)Cc3ccccc3)c2C(N)=O)C1	none (no result: APP transl inh, BaF3 parental, Ba/F3 V617F tox)
CN(C)CCNC(=O)c1cc2sc3ccccc3c2s1	none
COCC(=O)N1CCCC(CNS(=O)(=O)c2ccc(OC)cc2)C1 (stereo unspecified)	none
Cc1cc(=O)[nH]c(NCc2ccc(Cl)cc2)n1	none (no result: APP transl inh, BaF3 parental, Ba/F3 V617F tox)
CCCCCCCCNc1ncnc2ccccc12	IEC-6 cytotox 27, BaF3 parental 63, Ba/F3 V617F tox 70 | IEC-6 cytotox cf inactive
Cc1ccccc1C(=O)N1CCN(c2ccc(NC(=O)c3ccc([N+](=O)[O-])o3)cc2)CC1	IEC-6 cytotox 98 (no result: APP transl inh, BaF3 parental, Ba/F3 V617F tox) | IEC-6 cytotox cf 35
Cc1csc2ncnc(NC3CCN(Cc4ccccc4)CC3)c12	IEC-6 cytotox 23, BaF3 parental 61, Ba/F3 V617F tox 55 (no result: APP transl inh) | IEC-6 cytotox cf inactive
COC(=O)Cc1cc(=O)[nH]c(/N=C(\N)Nc2ccc(C(C)C)cc2)n1	none
COc1ccc(-c2cn(-c3ccc(OC)cc3)c3[n+]2-c2ccccc2CC3)cc1	IEC-6 cytotox 25, BaF3 parental 77, Ba/F3 V617F tox 95 | IEC-6 cytotox cf 26
O=C(CSc1cccc[n+]1[O-])Nc1cccc(Oc2ccccc2)c1	none
O=C(c1cc(NC(=O)C23CC4CC(CC(C4)C2)C3)cc(NC(=O)C23CC4CC(CC(C4)C2)C3)c1)N1CCCCC1	IEC-6 cytotox 37 | IEC-6 cytotox cf 30
CCN(CC(=O)Nc1c(F)cccc1F)C(=O)CNC(=O)c1ccc(C)s1	none (no result: APP transl inh, BaF3 parental, Ba/F3 V617F tox)
COc1cc(-c2noc(C)c2C#Cc2ccc(N)cc2)cc(OC)c1OC	IEC-6 cytotox 87, aSyn 5UTR inh 88 (no result: APP transl inh, BaF3 parental, Ba/F3 V617F tox) | IEC-6 cytotox cf 64
O=c1[nH]c(NCc2ccco2)nnc1Cc1ccccc1Cl	IEC-6 cytotox 22 | IEC-6 cytotox cf inactive
O=C(NCCNC(=O)c1cnccn1)c1ccc(Cl)c(Cl)c1	none (no result: APP transl inh, BaF3 parental, Ba/F3 V617F tox)
Cn1nc([N+](=O)[O-])nc1Sc1nnc(-c2ccccc2)o1	APP transl inh 95, IEC-6 cytotox 68, aSyn 5UTR inh 92, BaF3 parental 76, Ba/F3 V617F tox 92 | IEC-6 cytotox cf 68
O=C(CSc1cccc[n+]1[O-])c1cc2ccccc2o1	IEC-6 cytotox 25 | IEC-6 cytotox cf inactive
Cc1csc2sc(-c3ccnc(SCC(=O)NCc4ccccc4)n3)c(C)c12	IEC-6 cytotox 74, BaF3 parental 60, Ba/F3 V617F tox 81 (no result: APP transl inh) | IEC-6 cytotox cf 65
O=[N+]([O-])c1ccc(-n2nnnc2-c2ccccc2)c([N+](=O)[O-])c1	IEC-6 cytotox 32, BaF3 parental 30, Ba/F3 V617F tox 69 | IEC-6 cytotox cf inactive
CCOc1ccc(Br)cc1S(=O)(=O)N1CC(C)OC(C)C1 (stereo unspecified)	none
O=C(Nc1ccc(F)c([N+](=O)[O-])c1)C(=O)c1c(O)[nH]c2ccccc12	none
O=C1CC(c2cccc(Cl)c2)c2cc3c(cc2N1)CCC3 (stereo unspecified)	IEC-6 cytotox 28, BaF3 parental 27 | IEC-6 cytotox cf 29
O=C(Nc1ccc2ccccc2c1)c1onc2c1CCCC2	none
COc1ccc(C2C(C#N)=C(C)NC3=C2C(=O)c2ccccc23)cc1 (stereo unspecified)	none
CC1CCc2c(C(=O)Nc3cccc(-c4nn[nH]n4)c3)csc2C1 (stereo unspecified)	IEC-6 cytotox 42 (no result: APP transl inh, BaF3 parental, Ba/F3 V617F tox) | IEC-6 cytotox cf inactive

Screening results deposited in PubChem BioAssay by several laboratories.
